# A number with no mark means an inactive call.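 The calls were made as follows: active = inhibition over a set limit, the all-compound mean plus 3 SD, in both replicate runs; inconclusive = over that limit in just one replicate run; inactive = at or under that limit in both runs.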
# Assay: RAM pathway blockade in budding yeast – dse1pr::URA3 reporter, 5-FOA selection, pilot screen (AID 869);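 also: 0% = DMSO wells with no growth and 100% = 10 µM 1-NA-PP1 with full growth; RAM network block rescues cells from 5-FOA so hits raise OD615 growth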
# Conditions: S. cerevisiae dse1pr::URA3 5-FOA growth, OD615, 2 d; at 10 µM; stronger effect = higher value; strain carries analog-sensitive mutant Cbk1 kinase
row,Structure (SMILES),inhibition
1,Cc1cc(C(=O)NCc2ccc3c(c2)OCO3)n(-c2ccccc2)n1,0.985%
2,Cc1oc(-c2cccs2)nc1CS(=O)CC(=O)NCCc1ccccc1 (stereo unspecified),2.6%
3,CCOc1ccc(C(=O)Nn2cnnc2)cc1,0.895%
4,COc1ccc(C(=O)Nc2c(N)nc(SCC(=O)N3CCCCCC3)[nH]c2=O)cc1OC,1.97%
5,Cc1nnc(NC(=O)CSc2nnc(Cc3cccn3C)n2C)s1,0.91%
6,O=C(c1ccccn1)N(CC1CCCO1)C1(C(=O)NC2CCCCC2)CCCCC1 (stereo unspecified),1.69%
7,O=C(Cc1n[nH]c(=O)c2ccccc12)NCc1ccccn1,1.48%
8,Cn1c(C(=O)N2CCCCCC2)cc2c(=O)n(C)c3ccccc3c21,1.33%
9,COC(=O)c1ccccc1NC(=O)CSc1nc(N)cc(N)n1,0.39%
10,COc1ccc(C2(CNC(C)=O)CCOCC2)cc1OC,2.54%
11,CCc1ccc(-c2nc(C(N)=O)c3[nH]c(=O)n(-c4ccccc4OC)c3n2)cc1,2.18%
12,Cc1ccccc1-c1nc(CN2CCC(C(=O)O)CC2)c(C)o1,0%
13,Cc1ccc(C)c(NC(=O)CS(=O)(=O)c2c[nH]c3ccccc23)c1,2.13%
14,COc1ccc(N2CSC3=C(C#N)C(c4ccc(OC)c(OC)c4)CC(=O)N3C2)c(OC)c1 (stereo unspecified),1.88%
15,O=C1CCc2cc(S(=O)(=O)NC(Cc3ccccc3)C(=O)NCC3CCCO3)ccc2N1 (stereo unspecified),2.2%
16,COC(=O)c1c(C)nc(C)c2c(=O)oc3ccccc3c12,2.04%

# Reference: PubChem BioAssay
